High-throughput results (PubChem)
AmpC detergent = qHTS Inhibitors of AmpC Beta-Lactamase (assay with detergent). AmpC hydrolysis of nitrocefin, absorbance 480 nm, 0.01% Triton. Potency, µM (doses to about 114 µM), without a hit: at the highest dose activity change, negative = inhibition, actives largely listed as inhibitors. 0.041% of 370,000 active. AID 485294, 2010;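 also: 0% = no-compound wells and -100% = no-enzyme wells; nearly all actives have a fitted effect of over 25% in size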
Target sequence (P00811 whole entry, looked up): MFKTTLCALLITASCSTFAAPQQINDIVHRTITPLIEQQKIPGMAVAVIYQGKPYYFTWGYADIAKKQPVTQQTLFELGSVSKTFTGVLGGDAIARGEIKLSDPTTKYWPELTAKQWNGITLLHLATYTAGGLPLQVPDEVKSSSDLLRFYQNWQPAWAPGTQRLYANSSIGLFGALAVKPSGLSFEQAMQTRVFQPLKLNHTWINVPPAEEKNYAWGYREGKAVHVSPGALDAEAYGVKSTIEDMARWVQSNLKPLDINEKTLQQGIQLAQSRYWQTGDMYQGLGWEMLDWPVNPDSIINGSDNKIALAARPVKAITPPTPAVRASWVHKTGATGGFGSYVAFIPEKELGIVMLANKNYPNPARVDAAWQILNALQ
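20 mM phosphate pH 7.0 + 0.01% (detergent screen) or 0.0001% Triton X-100; 5.3 nM AmpC reagent; cpd preinc 15 min RT; nitrocefin (800 uM stock) to start; A480 q20 s × 4 min; Activity was normalised to no-enzyme and no-compound control wells.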
Vaccinia mCherry = qHTS for Stage-Specific Inhibitors of Vaccinia Orthopoxvirus: mCherry Reporter Primary qHTS; Vaccinia virus mCherry reporter infection, fluorescence; Potency, µM (top dose mostly 36.5 µM), for inactives: at the highest dose activity change, negative = inhibition, usual class: inhibitors; 0.63% of 310,000 active; AID 720579, 2013; calls by dose curve; tested in A549 cells; also: % is scaled to controls: 0 for no effect and ±100 for the full control effect; nearly all actives have a fitted effect of over 35% in size
SARS PLP yeast = qHTS of Yeast-based Assay for SARS-CoV PLP | S. cerevisiae expressing SARS-CoV PLpro, growth rescue | 0.19% of 330,000 active | Potency, µM (titrated, usually from 32.9 µM), for inactives: top-dose activity, positive = growth rescue, hits mostly activators; calls by dose curve; also: 0% is about no effect; nearly all actives have a fitted effect of over 55% in size
AmpC inh no detg = qHTS Inhibitors of AmpC Beta-Lactamase (assay without detergent) | AmpC nitrocefin hydrolysis, absorbance 480 nm, 0.0001% Triton | Potency, µM (series often up to 57.1 µM), for the others: at the top dose activity change, negative = inhibition, most hits filed as inhibitors | P00811 | 0.52% of 330,000 active;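 also: plate controls were no compound for no effect and no enzyme for full effect; nearly all actives have a fitted effect of over 20% in size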
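20 mM phosphate pH 7.0 + 0.01% (detergent screen) or 0.0001% Triton X-100; 5.3 nM AmpC reagent; cpd preinc 15 min RT; nitrocefin (800 uM stock) to start; A480 q20 s × 4 min; Activity was normalised to no-enzyme and no-compound control wells.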
VACV Venus inh = qHTS for Stage-Specific Inhibitors of Vaccinia Orthopoxvirus: Venus Reporter Primary qHTS | Vaccinia virus Venus reporter expression, fluorescence | Potency, µM (doses to about 36.5 µM), inactives show at the top dose activity change, negative = inhibition, usual class: inhibitors | 0.46% of 330,000 active | AID 720580, 2013; calls by dose curve; tested in A549 cells; also: % is scaled to controls: 0 for no effect and ±100 for the full control effect; nearly all actives have a fitted effect of over 30% in size
AMA1-RON2 inh = qHTS for Inhibitors of AMA1-RON; Towards Development of Antimalarial Drug Lead: Primary Screen; AlphaScreen AMA1-biotinylated RON2 peptide binding; Potency, µM (titrated, usually from 58.2 µM), inactives show at the highest dose activity change, negative = inhibition, usual class: inhibitors; 0.2% of 360,000 active; AID 720542, 2013;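 also: 0% = vehicle wells and -100% = peptide control; nearly all actives have a fitted effect of over 45% in size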
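AMA1 (3D7) with his tag at 25 nM final met compounds first, then biotinylated RON2 peptide at 25 nM; detection used donor plus acceptor beads, 10 µg/mL apiece, read by AlphaScreen after 30 min at room temperature.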
* = called active by the depositor; i = inactive; ? = inconclusive; . = not tested or not shown; [ ] = remark or other dose. Hits are enriched below; roughly 1.4% of the tested compounds scored in any of these assays. Unless noted, calls follow the shape of the dose curve; as a rule, active = well fitted curve in the direction sought with a large enough effect; inconclusive = small, poorly fitted or top-dose-only effect, or another doubt; inactive = no such curve, though single readings can be large; an effect the other way counts as inactive or inconclusive. Potency is read from the fitted curve at half-maximal effect.

SMILES | AmpC detergent | Vaccinia mCherry | SARS PLP yeast | AmpC inh no detg | VACV Venus inh | AMA1-RON2 inh
CCOC(=O)c1c(-c2ccccc2)oc2ccc(OCC(O)CNCCN(C)C)cc12 (stereo not drawn) | -6% | 11µM* | -4% | 203% | ? | 25%
COc1cc(Br)cc(/C=N/NC(=O)Cc2ccccc2)c1O | . | ? | . | . | ? | 82%
Cc1cc(C(=O)CCl)c(C)n1CCc1ccccc1 | 9% | -14% | 9% | -5%[11.4 µM] | 9% | ?
C[C@@H]1CN(Cc2ccc3c(c2)CN(C(=O)CN2CCOc4ccccc4C2)CCO3)C[C@H](C)O1 | . | -9% | . | . | 1% | .
CCSc1ccc2c(c1)N(CCCN1CCN(C)CC1)c1ccccc1S2 | -11% | -21% | . | 213% | ? | ?
CCOc1ccccc1OCCNC1CCCC1 | -19% | . | 18% | -9% | . | -4%
O=C(Nc1cccc2c1CCCC2)c1ccccc1Cl | 4% | -13% | 15% | -17% | 4% | -4%
Cc1cccc(NC(=O)CSc2nc3[nH]ncc3c(=O)n2-c2ccccc2)c1 | -13% | . | 6% | 8.9µM* | . | .
CCOC(=O)N1CCC(NC(=O)CCCN2C(=O)CSc3ncccc32)CC1 | 0% | i | . | . | -15% | 29%
CN1CCN(C(=S)c2ccc(-c3cccc(Cl)c3Cl)o2)CC1 | ? | ? | -24% | 162% | -29% | 14µM*
COc1cccc(C(=O)NC(c2ccc(Cl)cc2)c2cc(Cl)c3cccnc3c2O)c1 (stereo not drawn) | -4% | 10µM* | . | . | ? | .
CCOc1ccc(-n2c(SCC(=O)NCc3ccco3)nnc2-c2c[nH]c3ccccc23)cc1 | ? | -26% | 3% | 1.4µM* | ? | -1%
Cc1nnsc1C(=O)N1CCCC(N2CCN(c3ccc(F)cc3)CC2)C1 (stereo not drawn) | -4% | i | 0.71µM* | 15% | -13% | 5%
CN(C)c1nc2cc3c(cc2cc1CN(CC1CCCO1)C(=O)/C=C/c1cccs1)OCO3 (stereo not drawn) | . | -8% | . | . | -6% | .
CCOC(=O)C1CCCN(C(=O)c2cnn(-c3nccc(-c4cc(C)sc4C)n3)c2C)C1 (stereo not drawn) | . | -11% | . | . | 0% | .
Cc1nnc(N/N=C/c2ccc(-c3ccccc3F)o2)n1N | 1% | ? | -5% | -22% | 28µM* | 99%
COc1ccc2c(c1)-c1c(ssc1=S)C(C)(C)N2 | ? | -8% | -30% | -31% | -28% | 30µM*
CNC(=S)N/N=C(\C)c1ccc2c(c1)OCO2 | -3% | -3% | 22% | -23% | -5% | 66%
Cc1ccc(NC(=O)/C(=C/c2cccc([N+](=O)[O-])c2)NC(=O)C2CCCCC2)cc1 | 2% | -8% | -2% | -26% | -7% | 0%
Nc1nc(N)c2c(OCc3ccc(C(F)(F)F)cc3)cccc2n1 | . | 10µM* | . | . | 10µM* | .
Cc1cc(C)c2c(=O)n(CC(=O)Nc3cccc(F)c3)sc2n1 | 79µM* | . | -5% | ? | . | -6%
COCC(=O)Nc1cc(C(=O)NC2CCCc3ccccc32)c2c(c1)nc(-c1ccncc1)n2C (stereo not drawn) | . | -14% | . | . | -8% | .
C=CC(=O)Nc1cccc(Oc2ccnc3[nH]ccc23)c1 | . | ? | . | . | 5.6µM* | 25µM*
Cc1cc(C)cc(-n2c(SCC(N)=O)nc3c([nH]c4ccccc43)c2=O)c1 | -1% | -18% | . | . | -22% | .
C=C(C)COc1ccc(-c2n[nH]c(C)c2-c2ccc(OC)cc2)c(O)c1 | -11% | . | -32% | -28% | 10µM* | -4%
SMILES | AmpC detergent | Vaccinia mCherry | SARS PLP yeast | AmpC inh no detg | VACV Venus inh | AMA1-RON2 inh
Cc1ccnc(NS(=O)(=O)c2ccc(NC(=O)c3ccc(S(=O)(=O)N4CC(C)OC(C)C4)cc3)cc2)n1 (stereo not drawn) | -3% | -10% | 12% | 32µM* | -6% | -6%[11.6 µM]
COc1ccc(-n2nc([N+](=O)[O-])c(=NCCc3ccc(C)cc3)n2O)cc1 | -6% | -19% | -5% | -7% | -11% | ?
C=CCn1c(SCC(=O)NC2CCCC2)nc2scc(-c3ccco3)c2c1=O | ? | -19% | 7% | 35µM* | -10% | ?
O=C(CCS(=O)(=O)c1ccc(Br)s1)Nc1cc(C(F)(F)F)cc(C(F)(F)F)c1 | 5% | 13µM* | . | . | ? | .
COCc1cc(CN2CCN(C)CC2)c(O)c2ncccc12 | -3% | . | ? | 74% | . | -95%
CCN(c1ccccc1)S(=O)(=O)c1cc(NC(=O)CSc2n[nH]c(=O)[nH]c2=O)ccc1Cl | -9% | . | 1% | 20µM* | . | 1%
O=C(NCCc1csc(-c2cccnc2)n1)c1ccccc1 | ? | -15% | 1% | 1.4µM* | 3% | -3%
Cc1cc(C)c2c(=O)n(CC(=O)N3CCC(Cc4ccccc4)CC3)sc2n1 | ? | . | -87% | -12% | . | .
N#CC(C#N)=C1C=CC=CN1/C(=C\c1ccco1)C(=O)c1ccc(Cl)cc1 | -11% | ? | 14% | -19% | 28µM* | -3%
CC(=O)Nc1ccc(NS(=O)(=O)c2ccc3[nH]c4c(c3c2)CCCCC4)cc1 | 13% | ? | . | . | 7.9µM* | .
CCCC(=O)NC(c1ccc(OC)cc1)c1ccc2cccnc2c1O (stereo not drawn) | -7% | 8.9µM* | -4% | -3% | ? | -28%
Cc1cnc(C)c(-c2ccc(F)c3c2OC(CNC(=O)/C=C/c2cccs2)C3)n1 (stereo not drawn) | . | -6% | . | . | -12% | .
CCCc1cc(-c2nc(N)ncc2-c2ccc3c(c2)OCCCO3)c(O)cc1OC | ? | ? | -19% | -14% | 13µM* | -39%
Clc1ccc(/C=N/N2CCCCC2)cc1 | 11% | . | 0% | -29% | . | -16%
Cc1ccc(/C=C(\NC(=O)c2ccc(C)cc2)c2nc(=S)[nH][nH]2)cc1 | -1% | . | -18% | -27% | . | 102%
